An excerpt weighted towards active compounds, which were near 8% of everything screened.
Lassa entry inh: inhibitors of Lassa virus binding or cell entry | Lassa virus pseudotype entry inhibition, cell reporter | Potency, µM (titrated, usually from 37.9 µM), inactives show at the top dose activity change, negative = inhibition, actives largely listed as inhibitors | hit rate 1.2% among 300,000; calls by dose curve; tested in HEK293 cells; note: potency is the fitted concentration of half-maximal effect; % is set by controls: 0 for no effect and ±100 for the full control effect; nearly all actives have a fitted effect of over 50% in size
FMDV antiviral: blocks foot and mouth disease virus. hit rate 1.2% among 410,000. Potency, µM (highest dose often 57.9 µM), without a hit: at the top dose activity change, negative = inhibition, most hits filed as inhibitors. FMDV antiviral cell-based qHTS; calls by dose curve; tested in HEK293T cells; note: read-out not given here; potency is the fitted concentration of half-maximal effect; % is set by controls: 0 for no effect and ±100 for the full control effect; nearly all actives have a fitted effect of over 45% in size
SARS PLP yeast: inhibitors of SARS-CoV papain-like protease in yeast; S. cerevisiae expressing SARS-CoV PLpro, growth rescue; Potency, µM (doses to about 32.9 µM), without a hit: top-dose activity, positive = growth rescue, hits mostly activators; hit rate 0.19% among 330,000; AID 485353; calls by dose curve; note: potency is the fitted concentration of half-maximal effect; 0% is about no effect; nearly all actives have a fitted effect of over 55% in size
MARV entry inh: inhibitors of Marburg virus binding or cell entry; hit rate 1.8% among 300,000; Potency, µM (highest dose often 37.8 µM), for the others: at the highest dose activity change, negative = inhibition, usual class: inhibitors; Marburg virus pseudotyped entry inhibition, cell reporter; calls by dose curve; tested in HEK293 cells; note: potency is the fitted concentration of half-maximal effect; % is set by controls: 0 for no effect and ±100 for the full control effect
HCMV antiviral: inhibitors of human cytomegalovirus. hit rate 4.5% among 410,000. HFF cells, HCMV-luciferase reporter, 72 h; hits give low values. activity change, negative = inhibition, % at 57.5 µM. AID 1259415; in the data active = activity change below about -60%; inconclusive = no clear call, values can overlap the other calls; inactive = above about -39%; note: % is set by controls: 0 for no effect and ±100 for the full control effect
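Luciferase read-out from HCMV-luciferase-infected HFFs (MOI 1 PFU/cell) 72 h post infection at 37C; compounds added after 16 h cell attachment; activity normalized between buffer-only basal and Salinomycin (10uM) inhibitor controls.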
HCV inhibitor: HCV inhibition; Huh7.5.1 HCVcc-Cre infection, luciferase reporter, 44 h; Potency, µM (top dose mostly 41.8 µM), without a hit: at the highest dose activity change, negative = inhibition, most hits filed as inhibitors; hit rate 3.4% among 340,000; AID 651820; active = well fitted inhibition curve with a large enough effect; inconclusive = small, poorly fitted or top-dose-only effect, or another doubt; inactive = no such curve, though single readings can be large or run the other way; note: potency is the fitted concentration of half-maximal effect; % is set by controls: 0 for no effect and ±100 for the full control effect
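Seed cells (1,000/well) for 4 h; treat with compound and infect with HCVcc-Cre, moi about 0.5. Incubate 44 h, then detect luciferase activity.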
* marks the source's active call; other numbers are inactive results; ? = inconclusive; . = no result given; [ ] = dose if it differs, or a comment.

SMILES	Lassa entry inh	FMDV antiviral	SARS PLP yeast	MARV entry inh	HCMV antiviral	HCV inhibitor
O=C(NC1CCN(Cc2ccccc2)CC1)C1CCN(S(=O)(=O)c2cccc3nsnc23)CC1	22%	?	6%	-2%	-62*	8%
CCOC(=O)/C=C/C(=O)Nc1cc(S(=O)(=O)Nc2ccc(OC)cc2)ccc1N1CCOCC1	?	32µM*	1%	?	-29	?
N#C/C(=C\c1c[nH]c2ccc(Br)cc12)c1ccccn1	?	-17%	2%	13µM*	.	11µM*
O=C(Nc1ccccc1Cl)N1CCN(c2ccc3nnc(-c4ccc(F)cc4)n3n2)CC1	-23%	?	-2%	-17%	4	?
CCCCN(C(=O)c1ccc2c(c1)NC(=O)CS2)c1ccccc1	.	-19%	-1%	.	-100*	?
COc1cccc(C(O)c2nc(-c3ccc(OC)nc3)cs2)c1 (stereo unspecified)	.	-9%	.	.	-28	.
COc1ccc(-c2[nH]c3ccccc3c2SCCNC(=O)c2ccccc2)cc1	?	0%	8%	?	-28	13µM*
N#Cc1ccccc1Cn1cc(/C=C/[N+](=O)[O-])c2ccccc21	23µM*	14µM*	-103%	?	-101*	?
Cc1ccc(-c2nnc(Oc3ccc(NC(=O)c4ccccc4)cc3)c3ccccc23)cc1	5%	?	-12%	-14%	-18	?
CC(Sc1nc(C(C)(C)C)cc(-c2ccccc2)c1C#N)C(=O)Nc1ccccc1 (stereo unspecified)	-13%	-34%	-21%	?	-64*	-25%
Cc1ccc(NC(=O)c2ccc(OCC3CCCO3)cc2)cc1 (stereo unspecified)	?	-14%	-10%	?	48	-9%
C/C(=N\NC(=O)C(C)Oc1ccc([N+](=O)[O-])cc1)c1ccccn1 (stereo unspecified)	12µM*	-26%	-2%	?	-104*	?
O=c1c2c3nc4ccccc4nc3n(/N=C/c3ccccn3)c2ncn1-c1ccccc1	?	?	1%	5.6µM*	-27	-85%
Cc1ccc(-c2nc(NCCCN(C)C)c3ccccc3n2)cc1	.	33%	.	.	26	.
O=C1c2ccccc2C(=O)C1c1nccc2ccccc12	?	-69%	-3%	2.5µM*	18	-4%
O=C(/C=C/c1ccccc1)OCCCN=C1NS(=O)(=O)c2ccccc21	-5%[46.1 µM]	3%	1%	?	-11	-2%
Cc1nn(-c2ccccc2)c(C)c1NC(=O)COC(=O)c1cc(Br)ccc1O	-2%[46.1 µM]	-25%	4%	0%	-11	14%
O=C(Cn1cnc([N+](=O)[O-])n1)N/N=C/c1ccc(O)cc1O	?	-21%	21%	?	47	?
CCCc1nn2c(=O)cc(COC(=O)CNC(=O)COc3ccc(C)cc3)nc2s1	-11%[46.1 µM]	-19%	.	.	8	.
CCc1nc2ccccc2c(C(=O)OCC(=O)N(CCOC)c2c(N)n(Cc3ccccc3)c(=O)[nH]c2=O)c1C	6%	-25%	-7%	?	?	14µM*
COc1cccc(-c2ncn(CCc3ccccc3OC)c2CC(C)C)c1	.	.	.	.	-88*	.
CC(C)c1ccccc1-n1c(SCC(=O)c2ccc3c(c2)NC(=O)CO3)nc2ccccc2c1=O	?	?	0%	?	-30	13µM*
COc1cc2c(cc1Cl)/C(=C\CCN(C)C)c1ccccc1S2	?	-21%	-15%	?	-32	?
CCOC(=O)c1c(NC(=O)COC(=O)c2ccc(O)cc2)sc(C(=O)NC)c1C	1%	-21%	.	-8%[46.1 µM]	0	?
COc1ccc(NC(=O)Nc2ccc(C)cc2OC(F)F)cc1OC	-24%	-15%	4%	-2%	-2	6.3µM*
SMILES	Lassa entry inh	FMDV antiviral	SARS PLP yeast	MARV entry inh	HCMV antiviral	HCV inhibitor
CCOC(=O)C1=C(c2ccccc2)N=c2s/c(=C\c3cccc(O)c3)c(=O)n2C1c1cccs1 (stereo unspecified)	16µM*	.	-1%	?	-30	32µM*
Cc1cccc(Oc2nc3c(c(=O)n(C)c(=O)n3C)n2Cc2ccccc2)c1C	6%[46.1 µM]	-24%	.	-24%[46.1 µM]	4	.
CC(C)(C)NC(=O)CSc1nc(Cc2ccccc2)nc2ccccc12	.	-1%	20%	.	-67*	13µM*
COc1ccc(C)cc1S(=O)(=O)Nc1cccc(-c2ccc(N3CCCCCC3)nn2)c1	.	8%	-4%	.	-18	10µM*
COC(=O)C1=C(C)N(Cc2ccccc2)C(=O)NC1CCc1ccccc1 (stereo unspecified)	.	.	.	23%[14.2 µM]	.	.
CCc1ccc(NC(=O)c2ccc(F)c(S(=O)(=O)N3CCC4(CC3)OCCO4)c2)cc1	?	-26%	.	.	-90*	.
COCCN1C(=NCC(C)C)NC(c2ccccc2)C(C(=O)OC)=C1C (stereo unspecified)	?	.	.	29%[14.2 µM]	.	.
COc1ccc(-c2noc(CSc3nnc(-c4ccncc4)n3-c3ccc(C)c(C)c3)n2)cc1	-14%[46.1 µM]	-25%	.	?	-3	.
CC1=C(C(=O)OCc2ccc(C)cc2)C(c2ccccc2C(F)(F)F)CC(=O)N1 (stereo unspecified)	?	0%	.	3%[46.1 µM]	-33	.
COc1ccc(NC(=O)c2cc3c(Cl)nc4ccccc4c3s2)cc1OC	-10%	?	27%	?	-83*	?
CC1(C(=O)Nc2nccs2)CCN1C(=O)CC(c1ccccc1)c1ccccc1 (stereo unspecified)	.	0%	.	.	-102*	.
O=C(/C=C/c1cccc([N+](=O)[O-])c1)NC(=S)Nc1cccc(NC(=O)c2ccccc2Cl)c1	?	?	-1%	?	-74*	-23%
CCOC(=O)c1c(NC(=O)CSc2nccn2C)sc(C(=O)NC)c1C	14%	-7%	-1%	13%[46.1 µM]	22	10µM*
Cc1ccc(CSC2=Nc3ccccc3C3=NC(=O)CN23)cc1	?	-11%	0%	?	?	7.9µM*
CCC(=O)c1ccc(OCC(O)CN(C)C2CCCCC2)cc1 (stereo unspecified)	2%	0%	-1%	?	25	?
CCc1cccc2c(C(=O)C(NC(C)CC)c3ccccc3)c[nH]c12 (stereo unspecified)	16µM*	-16%	-1%	12µM*	-22	11µM*
COc1ccc2sc(N(CCCN(C)C)C(=O)c3nc4ccccc4s3)nc2c1	28%	0%	-5%	10%[46.1 µM]	40	4%
N=c1c2c(-c3ccccc3)c(-c3ccccc3)n(Cc3ccccc3)c2ncn1CCO	?	?	0%	?	?	?
CCOc1ccc(NC(=O)CN2CCCC2c2cccs2)cc1S(=O)(=O)N1CCCC1 (stereo unspecified)	.	7%	-2%	.	-92*	11µM*
NC(=S)Nc1cccc(F)c1	9%	5%	2%	-7%	23	14%
S=C1CSc2ccccc2N1	-5%	2%	-1%	24%	?	-1%
CCCCN(C)C(=S)Nc1ccc2nc(N3CCN(CC)CC3)cc(C)c2c1	.	-9%	-4%	.	-26	-21%
Cc1nc(SCC(=O)Nc2ccccc2F)[nH]c(=O)c1Cc1ccccc1	-1%[46.1 µM]	7%	.	12%[46.1 µM]	3	.
C=CCNCCOCCOc1ccccc1-c1ccccc1	.	-8%	-2%	.	?	-11%
COc1ccc(N2C(=O)N3[C@H](c4ccccc4)[C@@H](C)C[C@H]4c5ccccc5C[C@]43C2=O)cc1	.	.	.	2%[14.2 µM]	.	.
